Out of some 3,200 compounds screened, about 300 (9.4%) showed activity. For the sample, actives were picked, then their nearest neighbours and some compounds at random.
System: A673/TR/shEF
Assay: cell viability (LOESS-normalised, relative to median of negative controls) (log2 ratio); higher = more viable cells (less compound effect), active = hit call of the paper (over 3 MAD below the median)
Details: treatment time: 72 h
In short: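 A673/TR/shEF Ewing sarcoma cells (1,500 per well, 384-well plates) were grown with or without doxycycline to induce EWS-FLI1 shRNA knockdown, starting 24 h before compounds. Library compounds at two or more concentrations, with DMSO controls, were added for three days. Cell viability was read by CellTiter-Glo luminescence on an Envision reader, then LOESS-corrected per plate, divided by the median of negative controls and log2-transformed. Hits were wells at least three median absolute deviations from the median of all screened wells.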

[1] = 0.25 µM, library screen: screen1, EWS-FLI1 expression: high (no doxycycline)
[2] = 0.25 µM, library screen: screen1, EWS-FLI1 expression: low (doxycycline-induced shRNA knockdown)
[3] = 2.5 µM, library screen: screen1, EWS-FLI1 expression: high (no doxycycline)
[4] = 2.5 µM, library screen: screen1, EWS-FLI1 expression: low (doxycycline-induced shRNA knockdown)
[5] = 0.25 µM, library screen: screen2, EWS-FLI1 expression: high (no doxycycline)
[6] = 0.25 µM, library screen: screen2, EWS-FLI1 expression: low (doxycycline-induced shRNA knockdown)
[7] = 2.5 µM, library screen: screen2, EWS-FLI1 expression: high (no doxycycline)
[8] = 2.5 µM, library screen: screen2, EWS-FLI1 expression: low (doxycycline-induced shRNA knockdown)
[9] = 0.103 µM, library screen: screen3, EWS-FLI1 expression: high (no doxycycline)
[10] = 0.103 µM, library screen: screen3, EWS-FLI1 expression: low (doxycycline-induced shRNA knockdown)
[11] = 0.308 µM, library screen: screen3, EWS-FLI1 expression: high (no doxycycline)
[12] = 0.308 µM, library screen: screen3, EWS-FLI1 expression: low (doxycycline-induced shRNA knockdown)
[13] = 0.926 µM, library screen: screen3, EWS-FLI1 expression: high (no doxycycline)
[14] = 0.926 µM, library screen: screen3, EWS-FLI1 expression: low (doxycycline-induced shRNA knockdown)
[15] = 2.8 µM, library screen: screen3, EWS-FLI1 expression: high (no doxycycline)
[16] = 2.8 µM, library screen: screen3, EWS-FLI1 expression: low (doxycycline-induced shRNA knockdown)
[17] = 8.3 µM, library screen: screen3, EWS-FLI1 expression: high (no doxycycline)
[18] = 8.3 µM, library screen: screen3, EWS-FLI1 expression: low (doxycycline-induced shRNA knockdown)
[19] = 25 µM, library screen: screen3, EWS-FLI1 expression: high (no doxycycline)
[20] = 25 µM, library screen: screen3, EWS-FLI1 expression: low (doxycycline-induced shRNA knockdown)

Measured: cell viability (log2)

CC(=O)O[C@H]1C[C@@H](OC(C)=O)C(C)(C)C2CC(=O)[C@]3(C)C(CC[C@@]4(C)[C@H](C(=O)O)OC(=O)C5OC543)[C@]21C (stereo partly drawn)
inactive: [1] 0.123 | [2] 0.114 | [3] 0.0482 | [4] 0.118

CCC(=O)NCC1OC(n2cnc3c(NCc4ccccc4)ncnc32)C(O)C1O (stereo not drawn)
inactive: [5] 0.0412 | [6] 0.0737 | [7] 0.224 | [8] 0.113

COC(=O)C[C@H]1C(C)(C)C(=O)[C@@H]2CC3=C4CC(OC)O[C@@H](c5ccoc5)[C@]4(C)CCC3[C@@]1(C)C2=O (stereo partly drawn)
inactive: [1] 0.115 | [2] 0.14 | [3] 0.0882 | [4] 0.172

COc1ccc(-c2coc3cc(OC(C)=O)cc(OC(C)=O)c3c2=O)cc1
inactive: [1] 0.0854 | [2] -0.00831 | [3] 0.156 | [4] 0.114

COc1c(O)cc2occ(-c3ccc(O)cc3)c(=O)c2c1O
inactive: [1] 0.15 | [2] 0.0261 | [3] 0.0979 | [4] 0.0895

CC(=O)O[C@H]1CC[C@]2(C)[C@H]3CC=C4[C@@H]5CC(C)(C)CC[C@]5(C(=O)O)CC[C@@]4(C)[C@]3(C)CC[C@H]2C1(C)C
inactive: [1] 0.0325 | [2] 0.0553 | [3] 0.0391 | [4] 0.0458

Cc1nnc(C(C)C)n1C1C[C@H]2CC[C@@H](C1)N2CC[C@H](NC(=O)C1CCC(F)(F)CC1)c1ccccc1 (stereo partly drawn)
inactive: [9] 0.00773 | [10] 0.0537 | [11] 0.179 | [12] 0.0864 | [13] 0.11 | [14] 0.0142 | [15] 0.152 | [16] 0.0241 | [17] 0.00455 | [18] 0.0886 | [19] 0.0767 | [20] 0.0769

C=C1C(=O)OC2CC1C(OC(C)=O)C/C(C)=C/CC/C(C)=C\CCC2(C)O (stereo not drawn)
inactive: [1] 0.18 | [2] 0.0249 | [3] 0.0625 | [4] -0.139

O=C1c2ccc(O)cc2OC(c2cc(O)c(O)c(O)c2)C1O (stereo not drawn)
inactive: [1] 0.0896 | [2] 0.0484 | [3] 0.165 | [4] 0.11

Nc1nc(Cl)nc2c1ncn2[C@@H]1O[C@H](CO)[C@@H](O)[C@H]1O
inactive: [5] 0.323 | [6] 0.0766 | [7] 0.0971 | [8] -0.0176

OC[C@H]1O[C@@H](n2cnc3c(NC4CCCC4)nc(Cl)nc32)[C@H](O)[C@@H]1O
inactive: [5] 0.143 | [6] 0.038 | [7] 0.169 | [8] 0.0636

Nc1ncnc2c1ncn2[C@H]1C[C@H](O)[C@@H](CO)O1
inactive: [1] 0.0888 | [2] 0.137 | [3] 0.0495 | [4] 0.162

Nc1nc(Cl)nc2c1ncn2[C@@H]1O[C@H](CO)[C@@H](O)[C@@H]1F
inactive: [9] 0.0438 | [10] 0.0567 | [11] 0.104 | [12] 0.0694 | [13] -0.027 | [14] 0.0481 | [16] 0.0753 | [18] -0.0627
active: [15] -0.287 | [17] -1.27 | [19] -3.63 | [20] -0.69

Nc1nc(Cl)nc2c1ncn2[C@H]1C[C@H](O)[C@@H](CO)O1
active: [17] -0.402 | [19] -1.32 | [20] -0.402
inactive: [9] 0.0389 | [10] -0.0254 | [11] 0.0133 | [12] 0.0217 | [13] 0.0147 | [14] 0.0591 | [15] -0.0664 | [16] 0.0972 | [18] -0.0455

Nc1nc(Cl)nc2c1ncn2[C@@H]1O[C@H](COP(=O)(O)OP(=O)(O)OP(=O)(O)O)[C@H](O)C1O (stereo partly drawn)
inactive: [5] 0.146 | [6] 0.0571 | [7] 0.0213 | [8] 0.0355

CC1(NCC(O)COc2cccc3[nH]ccc23)CCC(C(C)(C)NC(=O)CBr)CC1 (stereo not drawn)
inactive: [5] 0.126 | [6] 0.0547 | [7] 0.106 | [8] 0.0182

CCOc1c(Br)cc(C=C(C#N)c2nn(-c3ccccc3)c(N)c2C#N)cc1OC
inactive: [1] 0.0856 | [2] 0.124 | [3] 0.0719 | [4] 0.193

CCOC(=O)c1c[nH]c2c(C)cccc2c1=O
inactive: [1] 0.111 | [2] 0.0771 | [3] 0.1 | [4] -0.0609

CC[C@H]1OC(=O)[C@H](C)[C@@H](O[C@H]2C[C@@](C)(OC)[C@@H](O)[C@H](C)O2)[C@H](C)[C@@H](O[C@@H]2O[C@H](C)C[C@H](N(C)C)[C@H]2O)[C@](C)(O)C[C@@H](C)[C@@H]2N[C@@H](COCCOC)OC([C@H]2C)[C@]1(C)O
inactive: [1] 0.163 | [2] 0.065 | [3] 0.143 | [4] 0.0253

COc1cc(O)c2c(=O)c(-c3ccc(O)cc3)coc2c1
inactive: [1] -0.0342 | [2] 0.0164 | [3] 0.131 | [4] 0.0327

O=C1CCCCC/C=C\CCCCCCCCO1
inactive: [1] -0.00728 | [2] 0.0186 | [3] 0.143 | [4] 0.0924

CCCCCCCCCCCCCCCCCC(=O)NCC(COP(=O)([O-])OCC[N+](C)(C)C)OC (stereo not drawn)
inactive: [5] 0.255 | [6] 0.0758 | [7] 0.173 | [8] 0.0504

Cc1cc(Nc2cc(CN3CCOCC3)c3nc(C)c(Cc4ccc(Cl)cc4F)n3n2)n[nH]1
inactive: [9] 0.0112 | [10] 0.0393 | [11] -0.00623 | [12] -0.00356 | [13] -0.0578 | [14] 0.0432 | [16] -0.0123
active: [15] -0.183 | [17] -0.442 | [18] -0.142 | [19] -1.04 | [20] -0.863

COc1c2ccoc2c(OC)c2oc(=O)ccc12
inactive: [1] 0.157 | [2] -0.0309 | [3] 0.197 | [4] 0.0899

Reference: the supplement of paper PMC6089552
